# High-throughput results (PubChem BioAssay)
# SENP8 block-1: inhibitors of human SENP8 protease; inhibition, % at 20 µM; Q96LD8; 360,000 tested, 0.64% active; recombinant SENP8, Nedd8 substrate fluorescence; AID 602440; in the data active = inhibition mostly above about 40%, no sharp cut-off; inactive = mostly below about 27%
# Target sequence (Q96LD8 whole entry, looked up): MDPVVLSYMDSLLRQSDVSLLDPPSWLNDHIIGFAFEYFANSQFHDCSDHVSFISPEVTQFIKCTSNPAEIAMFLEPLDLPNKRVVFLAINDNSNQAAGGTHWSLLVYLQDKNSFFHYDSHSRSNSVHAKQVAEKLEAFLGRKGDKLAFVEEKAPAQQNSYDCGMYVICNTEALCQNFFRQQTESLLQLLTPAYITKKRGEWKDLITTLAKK
# Platelet DG rel: platelet dense granule release activity. human platelet-rich plasma, SFLLRN dense granule ATP release, luminescence. inhibition, %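 (compounds screened at 7.5 µM in platelet-rich plasma)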. 300,000 tested, 0.22% active;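 active = mean replicate score, as percent of positive control, at or above 50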
# SENP7 block: SENP7 protease inhibition. 330,000 tested, 1.5% active. inhibition, % at 5 µM. AID 434973. Q9BQF6. recombinant SENP7, Z-RLRGG-aminoluciferin luminescence, 40 min;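 active = inhibition above about 50% at the single test dose, limit read from the data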;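 also: plate controls were DMSO with enzyme for no effect and no enzyme buffer wells for full effect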
# Target sequence (Q9BQF6 706-1050 limits assumed): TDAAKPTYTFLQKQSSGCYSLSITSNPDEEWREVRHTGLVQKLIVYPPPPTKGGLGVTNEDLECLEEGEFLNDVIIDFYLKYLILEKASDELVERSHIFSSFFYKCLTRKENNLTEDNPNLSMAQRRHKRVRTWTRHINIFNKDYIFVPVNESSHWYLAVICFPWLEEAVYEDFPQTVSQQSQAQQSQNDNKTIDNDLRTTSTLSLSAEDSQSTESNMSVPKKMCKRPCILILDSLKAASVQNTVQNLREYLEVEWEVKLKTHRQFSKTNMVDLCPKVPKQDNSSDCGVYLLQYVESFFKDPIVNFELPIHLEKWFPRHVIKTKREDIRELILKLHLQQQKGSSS
# SENP6 block: blocks the human protease SENP6; Recombinant SENP6 catalytic domain, aminoluciferin luminescence; inhibition, % at 10 µM; 330,000 tested, 1.8% active;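 active = inhibition above about 50% at the single tested dose, limit read from the data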;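 also: plate controls were DMSO wells with enzyme for no effect and DMSO wells lacking enzyme for full effect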
# HSP90 inh: blocks HSP90-mediated luciferase refolding in reticulocyte lysate; Rabbit reticulocyte lysate, luciferase refolding luminescence, 3 h; inhibition, % at 5.6 µM; 290,000 tested, 0.91% active; AID 1789;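 active = inhibition above the screen-wide mean plus 3 SD, computed separately per campaign, cut at about 16% in these data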;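 also: 0% = DMSO wells and 100% = 60 µM geldanamycin wells; inhibitors lower the luminescence because luciferase stays unfolded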
# SENP8 block-2: inhibitors of human SENP8 protease | purified SENP8, Z-RLRGG-aminoluciferin cleavage, luminescence | inhibition, % at 10 µM | 330,000 tested, 1.2% active | AID 2540; in the data active = inhibition above about 50%
# HSP90 confirm: confirmation of HSP90 inhibitors; 2,300 tested, 64% active; AID 1846; shares compounds with HSP90 inh; rabbit reticulocyte lysate, luciferase refolding luminescence, 3 h; inhibition, % at 5.9 µM; in the data active = inhibition above about 18%;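 also: 0% = vehicle wells and 100% = reference inhibitor wells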
# FLuc counter: counter-screen for HSP90 inhibitors: inhibitors of firefly luciferase | shares compounds with HSP90 inh | purified native firefly luciferase, luminescence | inhibition, % at 5.9 µM | 2,300 tested, 48% active | AID 1847;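 active = inhibition above the mean inhibition of all tested sample wells plus 3 SD, cut at about 10% in these data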;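 also: 0% = DMSO with luciferase and 100% = wells lacking luciferase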
# Numbers without * were called inactive; . = no result given; ! = repeats disagree. An excerpt weighted towards active compounds, which were near 2.8% of everything screened.
SMILES,SENP8 block-1,Platelet DG rel,SENP7 block,SENP6 block,HSP90 inh,SENP8 block-2,HSP90 confirm,FLuc counter
O=C(CN1C(=O)c2ccccc2S1(=O)=O)c1ccccc1Cl,2,-5,6,29,53*,38,76*,-15
CC(=O)c1ccc(S(=O)(=O)N2CCN(C(=O)CSc3ccc(F)cc3)CC2)cc1,5,-1,4,2,24*,2,-7,-10
Cc1cc(NC(=S)N(CCCN2CCOCC2)Cc2ccco2)ccc1Cl,13,-18,0,1,-1,-5,.,.
O=C(N/N=C/c1ccc(N2CCOCC2)cc1)c1ccccn1,-83,25,55*,56*,26*,27,14,1
O=C(Nc1ccccn1)c1csc2c1CCCC2,7,0,-1,24,0,2,.,.
O=C(Oc1ccc2ccc(O)cc2c1)C1CCCCC1,-17,1,3,26,-2,7,.,.
COc1ccc(/C(C)=N/NC(=O)Cn2nc([N+](=O)[O-])cc2C)cc1,7,3,12,-9,30*,-7,-1,-7
CN1N=C2c3ccccc3CCC2C1c1ccc(F)cc1 (stereo unspecified),-289,-9,12,29,6,35,.,.
COc1ccc(N(C(=O)c2ccco2)S(=O)(=O)c2ccc(F)cc2)cc1,17,0,-2,-11,17*,-4,0,-4
CCn1cnc2cc(NCc3nc4ccccc4n3Cc3ccccc3)ccc21,-80,8,2,14,48*,6,47*,40*
COc1ccc(/C=C/C(=O)Nc2ccccc2C(=O)O)cc1OC,-46,-3,17,72*,72*,63*,55*,52*
Cn1cnnc1SCC(=O)Nc1sc2c(c1C(N)=O)CCC2,-8,-7,-1,-46,22*,3,5,-6
C=CCc1ccc(OCCn2cccc2C=O)c(OC)c1,5,-4,9,-6,23*,-7,35*,-18
CCOc1ccc(OCc2cccc(C(=O)N3CCOCC3)c2)cc1,-2,-1,-7,45,61*,42,70*,73*
Cn1c(=O)n(-c2ccc(Cl)cc2)c(=O)c2c3c(sc21)COC(C)(C)C3,9,-1,0,11,41*,9,-3,-5
COc1ccc(NC(=S)Nc2ccccn2)cc1,34,15,10,-23,26*,-9,-9,-18
Cc1cc(NS(=O)(=O)c2ccc(NC(=O)C(C(C)C)N3C(=O)c4ccccc4C3=O)cc2)nc(C)n1 (stereo unspecified),11,-3,4,2,-2,0,.,.
O=C(Nc1c(-c2ccccc2)[nH][nH]c1=O)c1ccc2ccccc2c1,21,.,.,.,.,.,.,.
C=CCOc1ccc(C2NC(=S)NC3=C2CCc2ccccc23)cc1 (stereo unspecified),-196,0,2,-1,20*,4,42*,52*
Nc1cc(-c2ccccc2)ccc1O,-126,0,-12,5,24*!,-11,80*,-18
Oc1c(Br)cc(Br)cc1CNn1cnnc1,7,3,-13,-8,67*,-1,-3,-5
COCCN(C(=O)COC(=O)Cc1coc2cc3c(cc12)CCC3)c1c(N)n(Cc2ccccc2)c(=O)[nH]c1=O,-30,0,-9,2,.,-4,.,.
COC(=O)c1ccc(Nc2nc3ccc(C)cc3n3cnnc23)cc1,-284,-8,-4,-14,38*,-2,42*,10*
COc1cc(/C=N/Nc2ccc(Cl)c(C(=O)O)c2)ccc1OC(=O)c1ccc(F)cc1,-20,-10,-7,9,60*,0,73*,-17
O=C1c2ccccc2[C@@H]2C[C@@H](O)[C@H](Nc3cccc(C(F)(F)F)c3)CCN12,4,.,-1,.,.,.,.,.
SMILES,SENP8 block-1,Platelet DG rel,SENP7 block,SENP6 block,HSP90 inh,SENP8 block-2,HSP90 confirm,FLuc counter
COc1ccc2oc(C(=O)Nc3nc4ccc(S(C)(=O)=O)cc4s3)c(C)c2c1,-442,5,-14,-3,.,4,.,.
Cc1cc(NC(=O)CSc2cn(CCNC(=O)c3ccc(F)cc3)c3ccccc23)no1,28,3,-9,-9,13,3,.,.
COc1ccc(/C=C/C(=O)NCC(c2ccc(F)cc2)N2CCOCC2)cc1OC (stereo unspecified),-98,-2,5,-11,1,2,.,.
CCCCc1nnc(NC(=O)CSc2nc(=O)cc(N)n2-c2cccc(C)c2)s1,2,10,-12,-18,33*,-10,-10,-12
Cc1cc(NC(=O)c2cc(-c3ccccc3)on2)no1,1,-8,11,-22,-6,-3,.,.
COc1ccc(C(=O)NCCn2cc(SCC(=O)NCC3CCCO3)c3ccccc32)cc1 (stereo unspecified),6,2,5,-2,29*,-5,15,3
O=C(NCCO)OC1CC2CC1[C@H]1CCCCN1C2=O (stereo partly specified),16,.,.,.,.,.,.,.
COCCCNC(=S)Nc1c(C)cc(C)cc1C,-5,-2,11,1,2,-10,.,.
O=C(C=Cc1ccccc1)c1c[nH]c2ccccc2c1=O,-15,.,.,.,.,.,.,.
CS(=O)(=O)N(CC(=O)O)c1ccc(Oc2ccccc2)cc1,7,13,0,11,17*,3,3,-3
O=C(NCc1ccccn1)[C@@H]1CCCN1C(=O)[C@@H]1CCCN1C(=O)c1c(F)cccc1F,10,.,.,.,.,.,.,.
CCNS(=O)(=O)c1ccc2nc(NC(=O)c3cccnc3)sc2c1,-69,-7,-6,11,29*,-11,3,-2
Cn1c(=NC(=O)CS(=O)(=O)c2ccccc2)sc2cc([N+](=O)[O-])ccc21,23,2,8,-9,.,-1,.,.
CC(=O)[C@@H]1[C@@H]2C(=O)N(c3ccc(F)c(Cl)c3)C(=O)[C@@H]2C2c3ccccc3C=CN21 (stereo partly specified),.,-10,19,11,6,15,.,.
O=C(N/N=C/c1cccc([N+](=O)[O-])c1)c1nc2ccccc2c(=O)[nH]1,16,3,5,-4,-1,7,.,.
O=C(O)c1ccc(Oc2c(C(F)(F)F)oc3cc(O)ccc3c2=O)cc1,-14,3,-1,-13,31*,-6,1,-3
Cc1cc(S(=O)(=O)N2CCCOC2CNC(=O)C(=O)NCCCN2CCOCC2)ccc1F (stereo unspecified),0,-6,2,-12,-6,1,.,.
COc1ccc(C2NC(=O)CCC2[N+](=O)[O-])c(OC)c1OC (stereo unspecified),9,-3,-1,-6,-2,0,.,.
COc1ccc(C(=O)NCCn2ccc3ccccc32)c(OC)c1,7,5,-5,-9,38*,-3,16,-9
CCCOc1ccc(C(=O)Nc2nc(C)c(Cc3ccc4c(c3)OCO4)s2)cc1,-37,-2,1,-1,24*,2,3,-12
